FMDV RLuc = Primary qHTS Assay for Foot and Mouth Disease Virus Antivirals against NCGC Sytravon and CBC Compound Libraries: Renilla Luciferase Signal; FMDV replicon cells, Renilla luciferase signal; Potency, µM (titrated, usually from 57.5 µM), for inactives: at the top dose activity change, negative = inhibition, most hits filed as inhibitors; hit rate 0.32% among 120,000; AID 1745857, 2022; further: nearly all actives have a fitted effect of over 55% in size
FMDV FLuc = Primary qHTS Assay for Foot and Mouth Disease Virus Antivirals against NCGC Sytravon and CBC Compound Libraries: Firefly Luciferase Signal | Potency, µM (top dose mostly 57.5 µM), without a hit: at the top dose activity change, negative = inhibition, hits mostly inhibitors | FMDV antiviral cell assay, firefly luciferase signal | hit rate 0.23% among 120,000; further: nearly all actives have a fitted effect of over 60% in size
* = called active by the depositor; ! = not confirmed by another sample; [ ] = remark or other dose. Compounds with a hit are over-represented: about 0.4% of the library has one in this group of screens. The call rests on the fitted dose curve. On the % scale 0 is the no-effect control and ±100 the full control effect; potency means the concentration at half of the fitted maximal effect.

How did O=S1(=O)c2ccc(N3CCSCC3)cc2Oc2ccccc2CN1Cc1cn(Cc2ccccc2C(F)(F)F)nn1 do in these assays?
FMDV RLuc: 121%; FMDV FLuc: 4%

Results for Cc1cc(C(C#N)c2ccc(Cl)cc2)c(Cl)cc1NC(=O)CCc1ccccc1 (stereo unspecified) ?
FMDV RLuc: 2%; FMDV FLuc: 1%

What do the screens show for `CC(c1nc2ccccc2s1)N(C)S(=O)(=O)c1ccccc1` (stereo unspecified)?
FMDV RLuc: 0%[1.06 µM]; FMDV FLuc: 13%

How did COc1ccc(CNCCc2c(C)[nH]c3ccc(OC)cc23)c(F)c1 do in these assays?
FMDV RLuc: 7.1µM*; FMDV FLuc: 8.9µM*

Results for Cc1cc(N(C)C)nc(Nc2ccc(NC(=O)Nc3ccc(F)cc3)cc2)n1 ?
FMDV RLuc: -7%; FMDV FLuc: 23%

Results for Cc1c(C(=O)OC2CCCCCC2)[nH]c2c1C(=O)CC(c1ccccc1)C2 (stereo unspecified) ?
FMDV RLuc: -9%; FMDV FLuc: -12%

What do the screens show for `COc1ccc(NC(=O)c2c(NCc3cccs3)sc3c2CCCCC3)c(OC)c1`?
FMDV RLuc: 170%; FMDV FLuc: -6%

How did CCOCN(C(=O)Cn1c(C)nc2ccccc21)c1c(C)cccc1CC do in these assays?
FMDV RLuc: -5%; FMDV FLuc: -5%

Results for CCCCCCCCCCCCCCCC[N+](C)(C)C ?
FMDV RLuc: -16%; FMDV FLuc: -27%

Results for Cc1ccc(NC(=O)CN2C(=O)C3(SCC(=O)N3c3cccc(Cl)c3)c3ccccc32)cc1C (stereo unspecified) ?
FMDV RLuc: 13µM*; FMDV FLuc: inconclusive

How did COc1ccc(C2=NC(c3ccncc3)=Nc3ccc(OC)cc3N2)cc1 do in these assays?
FMDV RLuc: -7%; FMDV FLuc: -5%

Results for Cc1cc(C)cc(NC(=O)C2CCCN2S(=O)(=O)c2ccc3c(c2)CCCC(=O)N3)c1 (stereo unspecified) ?
FMDV RLuc: inconclusive; FMDV FLuc: -29%

How did N#C/C(=C/c1ccc2ncccc2c1)c1nc2ccccc2[nH]1 do in these assays?
FMDV RLuc: 1%; FMDV FLuc: 46%

How did CNC(=O)c1ccc(OCc2coc(-c3cccc(F)c3)n2)cc1 do in these assays?
FMDV RLuc: -39%; FMDV FLuc: -22%

How did Cc1nc(C)c(-c2ccc(SCC(=O)Nc3ccc(F)c(F)c3)nn2)s1 do in these assays?
FMDV RLuc: 7.9µM*; FMDV FLuc: inconclusive

How did O=C(O)c1ccc[n+]([O-])c1 do in these assays?
FMDV RLuc: -10%; FMDV FLuc: -20%

What do the screens show for `CC(C)C(=O)NCCCOC1CCCCC1`?
FMDV RLuc: -3%; FMDV FLuc: 6%

Results for OC1(c2ccc(Cl)c(C(F)(F)F)c2)CCN(CCCC(c2ccc(F)cc2)c2ccc(F)cc2)CC1 ?
FMDV RLuc: 22µM*; FMDV FLuc: -13%[11.5 µM]

Results for CCCCCn1c(=N)n(CC(O)COc2cccc(C)c2)c2ccccc21 (stereo unspecified) ?
FMDV RLuc: 25µM*; FMDV FLuc: inconclusive

How did COc1ccc2[nH]c(C)c(CCNCc3cccc(F)c3)c2c1 do in these assays?
FMDV RLuc: 36%; FMDV FLuc: 4%

Results for CC(=O)c1cccc(NS(=O)(=O)c2ccc(-c3cnc(C4CC4)o3)cc2)c1 ?
FMDV RLuc: -21%; FMDV FLuc: 8.9µM*

What do the screens show for `CCN1CCN(C(C(=O)O)c2c[nH]c3ccc(Cl)cc23)CC1` (stereo unspecified)?
FMDV RLuc: -13%; FMDV FLuc: -9%

How did O=C(C1CCC(CNS(=O)(=O)c2cccs2)CC1)N1CCN(c2ccc(Cl)cc2)CC1 (stereo unspecified) do in these assays?
FMDV RLuc: 4.5µM*; FMDV FLuc: inconclusive

Results for O=C(CCC(=O)c1cccs1)Nc1ccc(N2CCOCC2)cn1 ?
FMDV RLuc: 26%; FMDV FLuc: 70%

Results for Clc1cccc(Nc2nc3nonc3nc2N2CCCCC2)c1 ?
FMDV RLuc: 6.3µM*; FMDV FLuc: inconclusive

Results for Cc1oc2ncn(CC(C)C)c(=O)c2c1C(=O)N1CCN(c2ccc(F)cc2)CC1 ?
FMDV RLuc: 4%; FMDV FLuc: -8%

Results for CC(C)Oc1cccc(Cn2cnc3c2c(=O)n(C)c(=O)n3C)c1 ?
FMDV RLuc: 3.5µM*; FMDV FLuc: 3.5µM*

How did CN(Cc1cccc(F)c1)C(=O)COc1ccc2c(C(F)(F)F)cc(=O)oc2c1 do in these assays?
FMDV RLuc: 42%; FMDV FLuc: 162%

How did CCN(C(=O)C1CCCN(c2ncnc3onc(-c4ccc(F)cc4)c23)C1)c1ccccc1 (stereo unspecified) do in these assays?
FMDV RLuc: -8%; FMDV FLuc: -9%

How did CC(=O)c1ccc(S(=O)(=O)N2CCn3cccc3C2c2ccccc2F)cc1 (stereo unspecified) do in these assays?
FMDV RLuc: 32µM*; FMDV FLuc: 13%

Results for COCCNC(=O)Cn1c(=O)n(-c2ccc(C)c(C)c2)c(=O)c2c3c(sc21)CCCCC3 ?
FMDV RLuc: -7%; FMDV FLuc: -13%

Results for Cc1noc(N)c1C(=O)OC(C)C(=O)NC1CCCCCC1 (stereo unspecified) ?
FMDV RLuc: 15%; FMDV FLuc: 11%

What do the screens show for `O=C(NCC(c1ccccc1)c1ccccc1)c1nn(-c2ccccc2Cl)nc1CO`?
FMDV RLuc: 28µM*!; FMDV FLuc: inconclusive

What do the screens show for `CN1CCN(c2nc3ccccc3nc2C(=O)Nc2cccc(Cl)c2)CC1`?
FMDV RLuc: -16%; FMDV FLuc: -17%

What do the screens show for `N#C/C(=C\c1ccc(OCc2ccc(C#N)cc2)cc1)c1nc2ccccc2[nH]1`?
FMDV RLuc: 4µM*; FMDV FLuc: -10%

How did O=C(Cc1cccc(F)c1)NCc1ccnc(OCc2ccccc2)c1 do in these assays?
FMDV RLuc: 6%; FMDV FLuc: 39%

Results for CCOc1ccc(CNS(=O)(=O)c2cc3c(cc2C)NC(=O)CO3)cc1 ?
FMDV RLuc: -3%; FMDV FLuc: -14%

What do the screens show for `CN1CCN(c2nc3c(c(=O)n(C)c(=O)n3C)n2CC(N)=O)CC1`?
FMDV RLuc: -11%; FMDV FLuc: -4%

Results for C[C@@H]1O[C@@H](O[C@@H]2C=C3CC[C@@H]4[C@H](CC[C@]5(C)[C@@H](c6ccc(=O)oc6)CC[C@]45O)[C@@]3(C)CC2)[C@H](O)[C@H](O)[C@H]1O ?
FMDV RLuc: -79%; FMDV FLuc: -85%

What do the screens show for `COc1ccccc1N1CCN(C(=O)C2CCCN(S(=O)(=O)c3ccc4c(c3)CCCN4C(C)=O)C2)CC1` (stereo unspecified)?
FMDV RLuc: 25µM*; FMDV FLuc: inconclusive

What do the screens show for `CCCC(=O)Nc1nnc(SCc2cc(=O)c3ccc(C)cc3[nH]2)s1`?
FMDV RLuc: 2µM*; FMDV FLuc: 2.5µM*

How did Cc1ccc(C)c(NC(=O)COC(=O)c2ccc3ccccc3n2)c1 do in these assays?
FMDV RLuc: -15%; FMDV FLuc: -5%

How did COc1ccc(Oc2c(C)oc3cc(OS(C)(=O)=O)ccc3c2=O)cc1 do in these assays?
FMDV RLuc: inconclusive; FMDV FLuc: 13µM*

What do the screens show for `Cc1c(C)c2ccc(OCC(=O)NCCc3ccc(S(N)(=O)=O)cc3)cc2oc1=O`?
FMDV RLuc: 0%; FMDV FLuc: 3%

Results for COC(=O)C1=C(C)N=C2SCCC(=O)N2C1c1ccc(C(C)(C)C)cc1 (stereo unspecified) ?
FMDV RLuc: 24%; FMDV FLuc: 18%

Results for Cc1ccc(Cn2c(=O)n(Cc3ccc(Cl)cc3)c(=O)c3cccnc32)cc1 ?
FMDV RLuc: -12%; FMDV FLuc: -7%
